Measurements published in PubChem BioAssay (NCATS).
Inconclusive results are not listed. Some structures have more than one record in an assay (separate samples or runs), and their calls can disagree. Calls of active or inactive are those of the source. Unless noted, the call rests on the fitted dose curve; in most records, active means well fitted inhibition curve with a large enough effect; inconclusive means small, poorly fitted or top-dose-only effect; inactive means no such curve, though single readings can be large or run the other way.

How the values were obtained:
[1] = NS1 protein of Zika virus - qHTS assay to identify small molecule inhibitors in human HEK 293 cells (AID 1347053); details: HEK293 ZIKV MR766 infection, NS1 TR-FRET, 24 h; series mostly up to 46.1 µM; further: nearly all actives have a fitted effect of over 55% in size; further: potency means the concentration at half of the fitted maximal effect
Summary of the method: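 TR-FRET signal from two anti-ZIKV NS1 antibodies quantified NS1 in HEK 293 cells 24 h after MR766 infection at MOI = 0.5; compounds were added 1 h before virus. Uninfected cells and infected cells defined the NS1 normalization range.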

[2] = qHTS for Inhibitors of the Functional Ribonucleoprotein Complex (vRNP) of Lassa (LASV) Arenavirus: LASV Primary Screen - GLuc reporter signal (AID 1347082; calls by dose curve; tested in HEK293 reporter line; further: nearly all actives have a fitted effect of over 60% in size); details: LASV minigenome vRNP, Gaussia luciferase reporter; series mostly up to 57.5 µM
[3] = qHTS for Inhibitors of the Functional Ribonucleoprotein Complex (vRNP) of Lassa (LASV) Arenavirus: Viability assay - alamar blue signal for LASV Primary Screen (AID 1347083; calls by dose curve; tested in HEK293 reporter line; further: nearly all actives have a fitted effect of over 80% in size); details: cell viability, alamar blue fluorescence (LASV minigenome counter-screen); series mostly up to 57.5 µM
[4] = qHTS for Inhibitors of the Functional Ribonucleoprotein Complex (vRNP) of Lymphocytic Choriomeningitis Arenaviruses (LCMV): Viability assay - alamar blue signal for LCMV Primary Screen (AID 1347085; calls by dose curve; tested in HEK293 reporter line; further: nearly all actives have a fitted effect of over 80% in size); details: alamar blue viability counter-screen, LCMV vRNP screen cells; series mostly up to 57.5 µM
[5] = target: Nucleoprotein (Lymphocytic choriomeningitis virus (strain Armstrong)) (UniProt P09992); experiment: qHTS for Inhibitors of the Functional Ribonucleoprotein Complex (vRNP) of Lymphocytic Choriomeningitis Arenaviruses (LCMV): LCMV Primary Screen - GLuc reporter signal (AID 1347086; calls by dose curve; further: nearly all actives have a fitted effect of over 70% in size); details: LCMV minigenome vRNP cell assay, Gaussia luciferase reporter; series mostly up to 57.5 µM
Chain of Nucleoprotein (Lymphocytic choriomeningitis virus (strain Armstrong)) (P09992 whole entry, looked up): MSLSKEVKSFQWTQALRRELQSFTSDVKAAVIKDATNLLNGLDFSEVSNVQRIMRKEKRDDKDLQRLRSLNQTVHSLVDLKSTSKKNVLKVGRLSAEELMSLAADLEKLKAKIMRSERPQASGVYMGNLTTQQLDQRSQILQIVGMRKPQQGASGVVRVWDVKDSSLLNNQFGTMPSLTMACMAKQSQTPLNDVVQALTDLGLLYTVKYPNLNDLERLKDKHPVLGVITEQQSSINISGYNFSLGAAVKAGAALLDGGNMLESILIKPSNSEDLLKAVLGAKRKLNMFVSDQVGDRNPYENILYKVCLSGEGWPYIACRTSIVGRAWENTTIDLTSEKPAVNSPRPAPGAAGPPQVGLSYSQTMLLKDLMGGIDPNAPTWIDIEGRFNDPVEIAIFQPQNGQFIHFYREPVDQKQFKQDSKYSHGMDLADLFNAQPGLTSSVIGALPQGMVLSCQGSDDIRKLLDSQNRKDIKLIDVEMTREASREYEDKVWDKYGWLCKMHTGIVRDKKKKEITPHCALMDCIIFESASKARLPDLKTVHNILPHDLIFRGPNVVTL

Measured: Potency

O=P1(NCCCl)OCCCN1CCCl (centres undefined)
inactive: all assays above

O=[N+]([O-])c1cc([As](=O)(O)O)ccc1O
inactive: all assays above

Oc1ccc(Cl)cc1Cc1ccccc1
inactive: all assays above

CC(C)(C)CC(C)(C)c1ccc(O)cc1
inactive: all assays above

CN1CCN(C(=O)O[C@H]2c3nccnc3C(=O)N2c2ccc(Cl)cn2)CC1
inactive: all assays above

CN(C)CCc1ccc(O)cc1
inactive: all assays above

CC(C)NCC(O)c1ccccc1Cl (centres undefined)
inactive: all assays above

C[C@]12CC[C@H]3[C@@H](CCC4=CC(=O)CC[C@@H]43)[C@@H]1CC[C@@H]2OC(=O)CCc1ccccc1
inactive: all assays above

Oc1cc(Cl)ccc1Oc1ccc(Cl)cc1Cl
inactive: all assays above

C[C@]12C/C(=C/O)C(=O)C[C@@H]1CC[C@@H]1[C@@H]2CC[C@@]2(C)[C@H]1CC[C@]2(C)O
inactive: all assays above

CC(=O)Nc1cc([As](=O)(O)O)ccc1O
inactive: all assays above

NCCc1cc(O)c(O)cc1O
inactive: all assays above

CCC(COC(=O)c1cc(OC)c(OC)c(OC)c1)(c1ccccc1)N(C)C (centres undefined)
inactive: all assays above

Clc1ccc(CCC(Cn2ccnc2)Sc2c(Cl)cccc2Cl)cc1 (centres undefined)
active: [1] 14.8 µM
inactive: all other assays above

CCOP(=S)(OCC)Oc1cc(C)nc(C(C)C)n1
inactive: all assays above

O=c1oc2ccccc2c(O)c1C(CC(O)c1ccc(-c2ccc(Br)cc2)cc1)c1ccccc1 (centres undefined)
inactive: all assays above

C=C1C[C@@H]2[C@H](CC[C@]3(C)C(=O)CC[C@@H]23)[C@@]2(C)C=CC(=O)C=C12
inactive: all assays above

c1ccc2c(c1)Nc1ccccc1S2
inactive: all assays above

COC[C@@H](NC(C)=O)C(=O)NCc1ccccc1
inactive: all assays above

Cn1cc(C2=C(c3cn(C4CCN(Cc5ccccn5)CC4)c4ccccc34)C(=O)NC2=O)c2ccccc21
inactive: [1] | [2]

Oc1cccc2cccnc12
14.1 µM (active) and inactive: [1]
inactive: all other assays above

CNC(=O)c1ccc(N2C(=S)N(c3ccc(C#N)c(C(F)(F)F)c3)C(=O)C23CCC3)cc1F
not listed: [5]
inactive: all other assays above

CCC(C(N)=O)N1CCCC1=O (centres undefined)
inactive: all assays above

CCN(CC)CCOC(=O)C(O)(c1ccccc1)c1ccccc1
inactive: all assays above

Clc1cccc(N2CCNCC2)c1
inactive: all assays above

COc1ccc(Cc2nccc3cc(OC)c(OC)cc23)cc1OC
inactive: [1] | [3] | [4]

FC(F)(F)c1cccc(C2=CCN(CCc3ccc4ccccc4c3)CC2)c1
inactive: all assays above

CN1C(=S)CN=C(c2ccccc2)c2cc(Cl)ccc21
inactive: all assays above
